Results as given in the supplement of paper PMC9177965.
Where “and” joins values, the source holds several entries; their conditions need not be identical. Identical values can stand only once.

Each compound was assayed on HT29 RNF43 G659fs (RNF43 659mut, CRISPR-edited) (assay: cell viability activity relative to DMSO (negative = inhibition); higher = more viable cells (less growth inhibition)). Settings: 5 µM; 96 h.
Experimental: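 Broad Repurposing Library primary screen at a single dose of 5 uM. HT29 sg-Ctrl and HT29 RNF43 G659fs CRISPR-edited isogenic cells were seeded at 2500 cells/well in 384-well plates in duplicate and treated for 96 h. Viability was read by CellTiter-Glo and reported as % activity relative to DMSO, with MG132 as the positive control (negative = growth inhibition).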
Work on `COc1cc(F)c(F)c(Nc2ccc(I)cc2F)c1NS(=O)(=O)C1(C[C@H](O)CO)CC1` yielded a cell viability activity of -74.1%. With `Cc1nc(C#Cc2ccnc(Cl)c2)c(C)n1-c1ccc(OC(F)(F)F)cc1` the cell viability activity was -25.5%. Compound `C[C@H]1O[C@@H](O[C@H]2[C@@H](O)C[C@H](O[C@H]3[C@@H](O)C[C@H](O[C@H]4CC[C@@]5(C)[C@H](CC[C@@H]6[C@@H]5CC[C@]5(C)[C@@H](C7=CC(=O)OC7)CC[C@]65O)C4)O[C@@H]3C)O[C@@H]2C)C[C@H](O)[C@@H]1O` has a cell viability activity of -92.2%. `NNc1nncc2ccccc12` showed a cell viability activity of -46.5%. `O=C(NOCCO)c1cc(CN2OCCCC2=O)c(F)c(F)c1Nc1ccc(I)cc1F` showed a cell viability activity of -76.5%. In the case of `COc1cc(N2CCC(N)CC2)ccc1Nc1ncc(Cl)c(-c2c[nH]c3ccccc23)n1`, the cell viability activity was -95.8%. Compound `CCCCCCCCN=c1ccn(CCCCCCCCCCn2ccc(=NCCCCCCCC)cc2)cc1` has a cell viability activity of -94.6%. For `COc1cc2nc(N3CCC(N4CCCCC4)CC3)nc(NC3CCCCCC3)c2cc1OC`, the cell viability activity was -93.5%. In the case of `C[C@H]1[C@H](OC(=O)CCC(=O)O)O[C@@H]2O[C@@]3(C)CC[C@H]4[C@H](C)CC[C@@H]1[C@@]24OO3`, the cell viability activity was -42.8% and -37.2%. Work on `CCCCCC(O)c1cccc(OCc2ccc3ccccc3n2)c1` (centres undefined) yielded a cell viability activity of -71.3%. Work on `CCCCCCCCNC(C)C(O)c1ccc(SC(C)C)cc1` (centres undefined) yielded a cell viability activity of -87.2%. `COC(=O)N[C@@H](C)CNc1nccc(-c2cn(C(C)C)nc2-c2cc(Cl)cc(NS(C)(=O)=O)c2F)n1` showed a cell viability activity of -69.5%. Work on `O=C(O)C[C@H](O)C[C@H](O)/C=C/c1c(C2CC2)nc2ccccc2c1-c1ccc(F)cc1` yielded a cell viability activity of -25.1%. With `Nc1c2ccccc2nc2ccccc12` the cell viability activity was -86.1%.
